Several values for one entry are separate records, joined by “and”; a condition that tells them apart may be missing. Equal values may be shown once. Compounds without any hit were thinned out: in the full panel of roughly 83,000, 20% have a hit.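 Plates (96-well) were seeded with cells, treated with compound at one concentration, and incubated for 48 hours before percent growth was determined.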 Unmarked numbers belong to inactive results. Activity calls are given as the source filed them. How the source made its calls: active means growth percent below 10; inactive means the rest.
The compounds below were run on SNB-75 CNS (assay: NCI-60 one-dose screen, 48 h (100 = growth as untreated, 0 = no growth, -100 = all killed)). Settings: 10 µM unless noted.
`C=CC(=O)N1CCN(c2ccc3nc4c(nc3c2C(F)(F)F)C(=O)c2ncccc2C4=O)CC1` gave a growth of 82.3%. In the case of `O=C(N/N=C/c1ccc(-c2cccc([N+](=O)[O-])c2)s1)c1[nH]c2ccc(Br)cc2c1-c1ccccc1`, the growth is reported as 86.8%. `CCCCNc1ccc2c3c(cccc13)C(=O)N(NCC(O)COc1ccc3c(C)cc(=O)oc3c1)C2=O` (stereo unspecified) showed a growth of 94.1%. `CC(=O)Nc1cccc(-n2c(COc3ccc(Br)cc3)nc3ccccc32)c1` was tested, and the growth was 89% and 94.7%. `CC(=O)c1c2c(c3ccc4c5ccccc5ccc4n13)C(=O)c1ccccc1C2=O` was tested, and the growth was 93.8%. `CC1=NN(C2=NC(=O)C(CC(=O)Nc3ccccc3C(F)(F)F)S2)C(c2ccc(N(C)C)cc2)C1` (stereo unspecified) gave a growth of 54.9%. With `Cc1ccc(C2CC(c3ccc(NC(=O)Nc4ccccc4)cc3)=NN2c2ccc(S(C)(=O)=O)cc2)cc1` (stereo unspecified) the growth was 56.9%. In the case of `O=C(CSc1nc2sc3c(c2c(=O)n1-c1ccc(Cl)cc1)CCCC3)N/N=C/C=C/c1ccccc1`, the growth is reported as -23.2% (active). For `O=C(COc1ccc(/C=C2/C(=O)Nc3ccc(Cl)cc32)cc1)Nc1ccc(Br)cc1`, the growth was -57% (active). `CC(C)(C)OC(=O)N1CCC2(CC1)Oc1ccccc1[C@H]1CC(c3ccc(Br)cc3)=NN12` was tested, and the growth was 72.8%. Work on `N#Cc1c(-c2ccc(F)cc2)nc(SCc2ccc(F)cc2)nc1N1CCNCC1` yielded a growth of 19.3%. For `Cc1ccc(/C=C/C(=O)c2ccc(S(=O)(=O)NCCNc3nc(N(C)C)nc(N4CCOCC4)n3)cc2)cc1`, the growth was 59.5%. With `ClC(Cn1ncc2c(Nc3cccc(Br)c3)nc(SCCN3CCOCC3)nc21)c1ccc(Br)cc1` (stereo unspecified) the growth was 59.8%. In the case of `COc1ccc(N=Nc2c(N)nn3c(N)c(C#N)c(-c4ccccc4)nc23)cc1`, the growth is reported as -15.8% (active). Work on `Cc1cccc(-c2ccccc2Oc2ccc3nnc(Cl)n3n2)c1` yielded a growth of 89.4%. With `CCN1CCN(Cc2ccc(C(=O)Nc3cccc(Nc4ccc5c(OC)cccc5n4)c3)cc2C(F)(F)F)CC1` the growth was -89.7% (active). `N#CCc1nnc(NC(=O)c2ccc(-n3c(=O)[nH]c4ccccc4c3=O)cc2)s1` gave a growth of 86.8%. Work on `COc1cc(NC(=O)CSc2nnc(-c3ccc(-c4nc5ccc(Cl)cc5[nH]4)cc3)o2)cc(OC)c1OC` yielded a growth of 36.8%. For `c1n[nH]cc1-c1nc2ccc3cn[nH]c3c2c2c1CCCC2`, the growth was 108%. For `Cc1ccccc1NC(=O)c1cccc(NC(=O)CCl)c1`, the growth was 53.9%. For `COc1ccc(-c2cc(-c3cc(OC)c(OC)c(OC)c3)[nH]c(=O)c2C#N)cc1`, the growth was -22.4% (active). For `O=C(CSc1nc2c(c(=O)[nH]1)CCCC2)Nc1ccccc1C(=O)O`, the growth was 125%. With `N/C(=N\c1nc2ccccc2s1)NC(=O)Nc1ccccc1[N+](=O)[O-]` the growth was 19.5%. With `FC(F)(F)c1cc2c(Cl)ncnc2n1CCN1CCOCC1` the growth was 53.5%. In the case of `O=C(NNC(=O)c1ccc(OCc2nc3ccc(Cl)cc3[nH]2)cc1)Nc1ccc(Cl)c(Cl)c1`, the growth is reported as 111%. For `Clc1ccc(-c2nc3c4c(-c5ccccc5)c(-c5ccccc5)n(Cc5ccccc5)c4ncn3n2)cc1`, the growth was -23.1% (active). With `COc1c(B(O)O)cc(F)cc1-c1nc2c(F)cc3[nH]ncc3c2c2c1CCCC2` the growth was -78.1% (active). With `C/C(=N\Nc1ccc(C(=O)O)cc1)c1cnn(-c2cc(=O)[nH]c3ccc(C)cc23)c1C` the growth was 91.9%. For `O=C1Nc2cc(-c3ccc(NS(=O)(=O)c4ccc([N+](=O)[O-])cc4)cc3)ccc2/C1=C/c1ccc[nH]1`, the growth was 34.1%. In the case of `COc1ccc(NC(=O)CSc2nnc(-c3ccc(-c4nc5ccc(Cl)cc5[nH]4)cc3)o2)cc1`, the growth is reported as 5.21% (active). In the case of `COc1ccc2[nH]c(O)c(N=Nc3nc(-c4ccc(C#N)cc4)cs3)c2c1`, the growth is reported as -3.1% (active). `COc1ccc(-c2nc3ccc(-c4nnc(SCC(=O)Nc5ccc(/C(C)=N\O)cc5)o4)cc3[nH]2)cc1` showed a growth of 11.8%. `CCCCCCCCCCCCCCCCCC(=O)Nc1ccc(OC)cc1` showed a growth of 144%. Work on `CCN1C(=O)N(CC)C2NNC(Sc3c(C(=O)O)c4ccccc4n(CCC(C)C)c3=O)=NC21` (stereo unspecified) yielded a growth of 26.1%. For `COc1ccc(/C=C/c2nc3ccccc3n3c(-c4cccc([N+](=O)[O-])c4)nnc23)cc1`, the growth was -2.16% (active). `COc1ccc(NC(=O)N/N=C/c2c[nH]c3ccccc23)cc1` was tested, and the growth was 19.6%. With `CCC(=O)c1cc(C(=O)OC)c2ccc3c4ccccc4ccc3n12` the growth was 47%. Compound `Cc1oc(-c2ccccc2)nc1CN[C@@H]1C[C@@H]2C[C@H]([C@H]1C)C2(C)C` has a growth of 79.2%.

These compounds were tested on SNB-19 CNS in the same assay as above. Settings: 10 µM unless noted.
`C=CC(=O)N1CCN(c2ccc3nc4c(nc3c2C(F)(F)F)C(=O)c2ncccc2C4=O)CC1` gave a growth of 32.3%. `O=C(N/N=C/c1ccc(-c2cccc([N+](=O)[O-])c2)s1)c1[nH]c2ccc(Br)cc2c1-c1ccccc1` gave a growth of 56.1%. `CCCCNc1ccc2c3c(cccc13)C(=O)N(NCC(O)COc1ccc3c(C)cc(=O)oc3c1)C2=O` (stereo unspecified) was tested, and the growth was 83.9%. `CC(=O)Nc1cccc(-n2c(COc3ccc(Br)cc3)nc3ccccc32)c1` was tested, and the growth was 96.9% and 98.7%. Compound `CC(=O)c1c2c(c3ccc4c5ccccc5ccc4n13)C(=O)c1ccccc1C2=O` has a growth of 65.4%. Work on `CC1=NN(C2=NC(=O)C(CC(=O)Nc3ccccc3C(F)(F)F)S2)C(c2ccc(N(C)C)cc2)C1` (stereo unspecified) yielded a growth of 54.5%. In the case of `Cc1ccc(C2CC(c3ccc(NC(=O)Nc4ccccc4)cc3)=NN2c2ccc(S(C)(=O)=O)cc2)cc1` (stereo unspecified), the growth is reported as 4.8% (active). Work on `O=C(CSc1nc2sc3c(c2c(=O)n1-c1ccc(Cl)cc1)CCCC3)N/N=C/C=C/c1ccccc1` yielded a growth of 27%. In the case of `O=C(COc1ccc(/C=C2/C(=O)Nc3ccc(Cl)cc32)cc1)Nc1ccc(Br)cc1`, the growth is reported as 5.08% (active). `CC(C)(C)OC(=O)N1CCC2(CC1)Oc1ccccc1[C@H]1CC(c3ccc(Br)cc3)=NN12` was tested, and the growth was 78%. `N#Cc1c(-c2ccc(F)cc2)nc(SCc2ccc(F)cc2)nc1N1CCNCC1` gave a growth of 49.6%. `Cc1ccc(/C=C/C(=O)c2ccc(S(=O)(=O)NCCNc3nc(N(C)C)nc(N4CCOCC4)n3)cc2)cc1` was tested, and the growth was 79.1%. In the case of `ClC(Cn1ncc2c(Nc3cccc(Br)c3)nc(SCCN3CCOCC3)nc21)c1ccc(Br)cc1` (stereo unspecified), the growth is reported as 22.5%. `COc1ccc(N=Nc2c(N)nn3c(N)c(C#N)c(-c4ccccc4)nc23)cc1` showed a growth of 27.1%. `Cc1cccc(-c2ccccc2Oc2ccc3nnc(Cl)n3n2)c1` showed a growth of 97.8%. For `CCN1CCN(Cc2ccc(C(=O)Nc3cccc(Nc4ccc5c(OC)cccc5n4)c3)cc2C(F)(F)F)CC1`, the growth was -99.7% (active). For `N#CCc1nnc(NC(=O)c2ccc(-n3c(=O)[nH]c4ccccc4c3=O)cc2)s1`, the growth was 94.6%. Work on `COc1cc(NC(=O)CSc2nnc(-c3ccc(-c4nc5ccc(Cl)cc5[nH]4)cc3)o2)cc(OC)c1OC` yielded a growth of 49.3%. `c1n[nH]cc1-c1nc2ccc3cn[nH]c3c2c2c1CCCC2` was tested, and the growth was 82.2%. In the case of `Cc1ccccc1NC(=O)c1cccc(NC(=O)CCl)c1`, the growth is reported as 72.7%. `COc1ccc(-c2cc(-c3cc(OC)c(OC)c(OC)c3)[nH]c(=O)c2C#N)cc1` was tested, and the growth was 8.18% (active). In the case of `O=C(CSc1nc2c(c(=O)[nH]1)CCCC2)Nc1ccccc1C(=O)O`, the growth is reported as 99.7%. Work on `N/C(=N\c1nc2ccccc2s1)NC(=O)Nc1ccccc1[N+](=O)[O-]` yielded a growth of 21.1%. Compound `FC(F)(F)c1cc2c(Cl)ncnc2n1CCN1CCOCC1` has a growth of 43.4%. `O=C(NNC(=O)c1ccc(OCc2nc3ccc(Cl)cc3[nH]2)cc1)Nc1ccc(Cl)c(Cl)c1` showed a growth of 20.2%. With `Clc1ccc(-c2nc3c4c(-c5ccccc5)c(-c5ccccc5)n(Cc5ccccc5)c4ncn3n2)cc1` the growth was 8.49% (active). With `COc1c(B(O)O)cc(F)cc1-c1nc2c(F)cc3[nH]ncc3c2c2c1CCCC2` the growth was 7.54% (active). Work on `C/C(=N\Nc1ccc(C(=O)O)cc1)c1cnn(-c2cc(=O)[nH]c3ccc(C)cc23)c1C` yielded a growth of 97.5%. `O=C1Nc2cc(-c3ccc(NS(=O)(=O)c4ccc([N+](=O)[O-])cc4)cc3)ccc2/C1=C/c1ccc[nH]1` gave a growth of 31.1%. In the case of `COc1ccc(NC(=O)CSc2nnc(-c3ccc(-c4nc5ccc(Cl)cc5[nH]4)cc3)o2)cc1`, the growth is reported as -29.2% (active). `COc1ccc2[nH]c(O)c(N=Nc3nc(-c4ccc(C#N)cc4)cs3)c2c1` showed a growth of 77.2%. `COc1ccc(-c2nc3ccc(-c4nnc(SCC(=O)Nc5ccc(/C(C)=N\O)cc5)o4)cc3[nH]2)cc1` showed a growth of 57%. Compound `CCCCCCCCCCCCCCCCCC(=O)Nc1ccc(OC)cc1` has a growth of 96.2%. `CCN1C(=O)N(CC)C2NNC(Sc3c(C(=O)O)c4ccccc4n(CCC(C)C)c3=O)=NC21` (stereo unspecified) gave a growth of 15.5%. `COc1ccc(/C=C/c2nc3ccccc3n3c(-c4cccc([N+](=O)[O-])c4)nnc23)cc1` showed a growth of 15%. `COc1ccc(NC(=O)N/N=C/c2c[nH]c3ccccc23)cc1` gave a growth of 47.3%. Compound `CCC(=O)c1cc(C(=O)OC)c2ccc3c4ccccc4ccc3n12` has a growth of 66.9%. Work on `Cc1oc(-c2ccccc2)nc1CN[C@@H]1C[C@@H]2C[C@H]([C@H]1C)C2(C)C` yielded a growth of 37.6%.
